Most compounds without a hit are left out; they make up all but 2.8% or so of the library.
EWS-Fli block: blocks EWS/Fli oncoprotein-driven transcription | A673 NR0B1-luciferase reporter, viability-normalised | actives 0.67% (n = 350,000) | inhibition, % at 12.6 µM | AID 651661;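 active = mean inhibition of at least 50% after viability correction, with every replicate also passing that limit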;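 note: firefly luciferase signal divided by Alamar Blue viability fluorescence both relative to DMSO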
TROY signal inh: TROY signaling inhibition. inhibition, % at 10 µM. Q293 LMP1-TROYcd NF-kB luciferase reporter, 4 h. actives 0.98% (n = 360,000);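 active = compounds whose plate-normalised and pattern-corrected inhibition of the luciferase reporter signal at the single screening dose is 50% or more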
PAX8 inh HTS: PAX8 transcriptional activity inhibition; actives 1.2% (n = 360,000); RMG-I TPO-luciferase reporter, SteadyGlo, 24 h; inhibition, % at 12.6 µM;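 active = mean replicate inhibition at least 60% with every replicate also reaching 60%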;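 note: luciferase light reporting Pax8 driven TPO promoter activity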
TWEAK Fn14 block: inhibitors of TWEAK-Fn14 interaction signaling. TWEAK-stimulated Fn14 reporter cells, luciferase luminescence, 8 h. inhibition, % at 10 µM. actives 2% (n = 360,000). AID 1159606; in the data active = inhibition above about 50%
LGR2 antag: Drosophila LGR2 receptor signaling inhibition; AID 720647; inhibition, % at 9.99 µM; actives 0.35% (n = 380,000); HEK293 LGR2, CRE-luciferase, bursicon-stimulated, 4 h;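 active = drop in luminescence signal, shown as inhibition above about 50% in the replicate tests, limit read from the data, passing the limit was not always enough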;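 note: agonist challenge used bursicon conditioned medium at about half maximal strength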
Hits are given with their value; i = inactive; nt = no result given.

SMILES	EWS-Fli block	TROY signal inh	PAX8 inh HTS	TWEAK Fn14 block	LGR2 antag
COc1cc(NC(=O)C2=C(N3CCOCC3)/C(=C\c3ccc(Cl)cc3Cl)CC2)cc(OC)c1OC	i	i	i	52	i
O=C(Nc1ccccc1O)c1ccc([N+](=O)[O-])cc1	i	i	i	110	i
Cc1ccc(N2CCN(C(=O)c3[nH]c(C(F)(F)F)nc3-c3ccccc3)CC2)cc1	i	i	i	i	i
CC(=O)Nc1c(O)[nH]c2ccccc12	nt	i	nt	i	nt
CN(C)c1ccc(CC(=O)N2CCCC(c3cc(C(=O)Nc4ccc(C(C)(C)C)cc4)no3)C2)cc1 (stereo unspecified)	i	i	i	79.2	i
C[C@@H]1CCCCO[C@@H](CN(C)CC2CCCCC2)[C@H](C)CN([C@@H](C)CO)C(=O)c2cc(NC(=O)Nc3cccc4ccccc34)ccc2O1	94	nt	i	nt	i
CC(C)CC#Cc1ccc2c(c1)O[C@H](CN(C)Cc1ccccc1F)[C@H](C)CN([C@@H](C)CO)S2(=O)=O	i	nt	nt	nt	i
O=[N+]([O-])c1c(NCCCO)cc(SCc2ccco2)c2nonc12	i	i	i	i	i
Cc1ccc(NC(=O)c2cc([N+](=O)[O-])ccc2N2CCOCC2)cc1S(=O)(=O)N1CCOCC1	nt	i	nt	i	i
O=C1C(=O)c2ccc(-c3ccccc3)cc2-c2ccccc21	nt	83	nt	107	nt
C[C@H](CO)N1C[C@H](C)[C@@H](CN(C)C(=O)Cc2ccccc2)Oc2ncc(C#CCN(C)C)cc2C1=O	i	nt	i	nt	i
COc1ccc(-c2c[n+]3c(n2-c2c(C)n(C)n(-c4ccccc4)c2=O)CCCCC3)cc1	i	i	i	i	i
O=C(C(=O)N1CCC(CNS(=O)(=O)c2ccccc2OC(F)(F)F)CC1)c1cc2ccccc2o1	i	nt	i	nt	i
COc1ccc(C/C(N)=N/OC(=O)Cc2ccc(OC)c(OC)c2)cc1	i	i	nt	i	i
C[C@@H]1CCCCO[C@@H](CN(C)S(=O)(=O)c2ccccc2)[C@H](C)CN([C@H](C)CO)C(=O)c2cc(NC(=O)Nc3ccc(C(F)(F)F)cc3)ccc2O1	i	nt	89	nt	i
CC(=O)c1cccc(-c2ccnc3c2CC(C(=O)NCc2ccccc2)O3)c1 (stereo unspecified)	63.1	i	82.8	i	i
Cc1noc(C)c1S(=O)(=O)Nc1ccc2c(c1)C(=O)N([C@@H](C)CO)C[C@@H](C)[C@@H](CN(C)C(=O)Nc1ccc(C(F)(F)F)cc1)OCCCC[C@H](C)O2	i	nt	i	nt	i
O=S(=O)(Nc1ccc2c(c1)OCCO2)c1cccs1	i	74	nt	90	i
COc1ccc(C[C@H]2CCn3cc(nn3)COC[C@H](CC(C)C)NC2=O)cc1	i	nt	i	nt	i
CCSc1cc(N2CCOCC2)nc(-c2ccc(Cl)cc2)n1	i	i	135	i	i
O=C(Nc1cccc(S(=O)(=O)N2CCCCC2)c1)Nc1ccc(Cl)cc1Cl	i	59	i	83	i
COc1ccc(S(=O)(=O)N(C)C[C@@H]2Oc3ccc(NS(=O)(=O)c4cn(C)cn4)cc3C(=O)N([C@H](C)CO)C[C@H]2C)cc1	i	nt	nt	nt	i
O=C(Cc1ccccc1)c1ccccc1C(=O)N1CCCCC1	i	i	108	i	i
CN1C(=O)c2cc(NC(=O)C3CC3)ccc2OC[C@H]2O[C@@H](CC(=O)NCc3cccc(F)c3)CC[C@@H]21	i	nt	i	nt	i
CCCCC(=O)N1CCN(c2ccc(OC)cc2[N+](=O)[O-])CC1	i	i	87	i	i
SMILES	EWS-Fli block	TROY signal inh	PAX8 inh HTS	TWEAK Fn14 block	LGR2 antag
Cc1cc(-c2ccccc2)n(-c2cc(N/N=C/c3ccccc3O)ncn2)n1	nt	i	71.1	68.7	i
C[C@H](CO)N1C[C@H](C)[C@@H](CN(C)C(=O)Nc2ccc(F)cc2)OCCCC[C@H](C)Oc2ccc(NC(=O)Nc3ccc(C(F)(F)F)cc3)cc2C1=O	i	nt	i	nt	i
O=C(c1ccc(CSc2nc3ccncc3[nH]2)cc1)N1CCN(c2cccc(Cl)c2)CC1	i	54	i	61	65
COCC(=O)N1CC(=O)N2[C@@H](CO)[C@H](c3ccc(C#CC4CCCC4)cc3)[C@@H]2C1	i	nt	nt	nt	i
O=C(Nc1nnc(-c2cccs2)o1)c1cccc(C(F)(F)F)c1	i	i	i	101	i
O=C(C[C@@H]1C[C@@H]2c3cc(NC(=O)C4CCOCC4)ccc3O[C@@H]2[C@@H](CO)O1)NCc1ccc(Oc2ccccc2)cc1	i	nt	i	nt	i
Cc1ccc(-n2nc3ccc(NC(=O)/C=C/c4ccco4)cc3n2)cc1	i	i	68.4	i	nt
CN(CCOc1ccc(Cl)cc1)C(=O)c1cccc(S(=O)(=O)N2CCN(c3ccc(F)cc3)CC2)c1	nt	i	nt	64	nt
COc1ccc(NC(=O)CC2C(=O)N(c3ccccc3)C(=O)N2CCc2cccs2)cc1 (stereo unspecified)	i	i	68	i	i
CCN(Cc1ccccc1)c1ccc(/C=N/NC(=O)c2cccc(S(=O)(=O)N3CCOCC3)c2)cc1	nt	i	i	69	i
C[C@@H]1CCCCO[C@H](CN(C)C(=O)Nc2ccccc2)[C@@H](C)CN([C@@H](C)CO)C(=O)c2cc(NS(=O)(=O)c3ccc(Cl)cc3)ccc2O1	i	nt	66	nt	i
Cc1ccc(S(=O)(=O)NC2CCN(Cc3cccc(OCCO)c3)CC2)cc1	i	nt	i	nt	nt
C[C@H](CO)N1C[C@H](C)[C@H](CN(C)Cc2ccc(Cl)c(Cl)c2)Oc2ccc(NS(=O)(=O)c3cccs3)cc2C1=O	i	nt	i	nt	i
C[C@@H]1CN([C@H](C)CO)S(=O)(=O)c2ccc(C#Cc3ccccc3)cc2O[C@@H]1CN(C)C(=O)Cc1ccccn1	i	nt	nt	nt	i
COc1ccc2[nH]c(=O)cc(C(=O)O)c2c1	i	i	i	i	i
CC1(C)Oc2ccc3ccc(=O)oc3c2C[C@H]1O[C@@H]1O[C@H](CO)[C@@H](O)[C@H](O)[C@H]1O	i	i	i	i	i
O=c1[nH]c(Nc2nc3ccccc3o2)nc2c1CCCC2	i	76	nt	98	i
O=C(OCC(=O)c1cccs1)c1ccccc1	nt	i	i	i	nt
O=C(CNC(=O)c1cccs1)c1ccc(Br)cc1	i	i	i	55	i
COc1ccc(OC)c(NC(=O)Nc2cccnc2)c1	i	i	i	52	i
C[C@H](NC(=O)C[C@H]1CC[C@H]2[C@@H](COC[C@@H](O)CN2C(=O)Nc2cccc(F)c2)O1)c1ccccc1	i	nt	i	nt	i
C[C@H](CO)N1C[C@H](C)[C@H](CN(C)Cc2ccccn2)Oc2ncc(C#CCN(C)C)cc2C1=O	i	nt	nt	nt	i

Screening results from PubChem.
